For eleven molecules, binding signal results are on record in article PMC12529666, “Dysregulation of AGO2-miRNA dynamics underlies the AGO2-associated Lessel–Kreienkamp syndrome”.

Sequences and labels used below:
B1: GTATCTTA (ssRNA)
RNA 1: GAGUUCUACAGUCCGACGAUCCCAACGUAUCUUACACCUGGAAUUCUCGGGUGCCAA
RNA 2: UGGAGUGUGACAAUGGUGUUUG
DNA 1: GATCGTCGGACTGTAGAACTC
DNA 2: TTGGCACCCGAGAATTCCA
modifications: constant regions annealed to DNA blockers; guide miR-122 5' phosphate
B2: ATATTCTG (ssRNA)
RNA 1: GAGUUCUACAGUCCGACGAUCCCAACAUAUUCUGCACCUGGAAUUCUCGGGUGCCAA
RNA 2: UGGAGUGUGACAAUGGUGUUUG
DNA 1: GATCGTCGGACTGTAGAACTC
DNA 2: TTGGCACCCGAGAATTCCA
modifications: constant regions annealed to DNA blockers; guide miR-122 5' phosphate
B3: GTGTTTCG (ssRNA)
RNA 1: GAGUUCUACAGUCCGACGAUCCCAACGUGUUUCGCACCUGGAAUUCUCGGGUGCCAA
RNA 2: UGGAGUGUGACAAUGGUGUUUG
DNA 1: GATCGTCGGACTGTAGAACTC
DNA 2: TTGGCACCCGAGAATTCCA
modifications: constant regions annealed to DNA blockers; guide miR-122 5' phosphate
B4: ACGTTTTG (ssRNA)
RNA 1: GAGUUCUACAGUCCGACGAUCCCAACACGUUUUGCACCUGGAAUUCUCGGGUGCCAA
RNA 2: UGGAGUGUGACAAUGGUGUUUG
DNA 1: GATCGTCGGACTGTAGAACTC
DNA 2: TTGGCACCCGAGAATTCCA
modifications: constant regions annealed to DNA blockers; guide miR-122 5' phosphate
B5: GCATCCCG (ssRNA)
RNA 1: GAGUUCUACAGUCCGACGAUCCCAACGCAUCCCGCACCUGGAAUUCUCGGGUGCCAA
RNA 2: UGGAGUGUGACAAUGGUGUUUG
DNA 1: GATCGTCGGACTGTAGAACTC
DNA 2: TTGGCACCCGAGAATTCCA
modifications: constant regions annealed to DNA blockers; guide miR-122 5' phosphate
B6: GCATTCTG (ssRNA)
RNA 1: GAGUUCUACAGUCCGACGAUCCCAACGCAUUCUGCACCUGGAAUUCUCGGGUGCCAA
RNA 2: UGGAGUGUGACAAUGGUGUUUG
DNA 1: GATCGTCGGACTGTAGAACTC
DNA 2: TTGGCACCCGAGAATTCCA
modifications: constant regions annealed to DNA blockers; guide miR-122 5' phosphate
B7: GTACTCTA (ssRNA)
RNA 1: GAGUUCUACAGUCCGACGAUCCCAACGUACUCUACACCUGGAAUUCUCGGGUGCCAA
RNA 2: UGGAGUGUGACAAUGGUGUUUG
DNA 1: GATCGTCGGACTGTAGAACTC
DNA 2: TTGGCACCCGAGAATTCCA
modifications: constant regions annealed to DNA blockers; guide miR-122 5' phosphate
B8: ATGTTCCG (ssRNA)
RNA 1: GAGUUCUACAGUCCGACGAUCCCAACAUGUUCCGCACCUGGAAUUCUCGGGUGCCAA
RNA 2: UGGAGUGUGACAAUGGUGUUUG
DNA 1: GATCGTCGGACTGTAGAACTC
DNA 2: TTGGCACCCGAGAATTCCA
modifications: constant regions annealed to DNA blockers; guide miR-122 5' phosphate
B9: GTATTTTG (ssRNA)
RNA 1: GAGUUCUACAGUCCGACGAUCCCAACGUAUUUUGCACCUGGAAUUCUCGGGUGCCAA
RNA 2: UGGAGUGUGACAAUGGUGUUUG
DNA 1: GATCGTCGGACTGTAGAACTC
DNA 2: TTGGCACCCGAGAATTCCA
modifications: constant regions annealed to DNA blockers; guide miR-122 5' phosphate
B10: ATGCTCTG (ssRNA)
RNA 1: GAGUUCUACAGUCCGACGAUCCCAACAUGCUCUGCACCUGGAAUUCUCGGGUGCCAA
RNA 2: UGGAGUGUGACAAUGGUGUUUG
DNA 1: GATCGTCGGACTGTAGAACTC
DNA 2: TTGGCACCCGAGAATTCCA
modifications: constant regions annealed to DNA blockers; guide miR-122 5' phosphate
B11: GCACTTTG (ssRNA)
RNA 1: GAGUUCUACAGUCCGACGAUCCCAACGCACUUUGCACCUGGAAUUCUCGGGUGCCAA
RNA 2: UGGAGUGUGACAAUGGUGUUUG
DNA 1: GATCGTCGGACTGTAGAACTC
DNA 2: TTGGCACCCGAGAATTCCA
modifications: constant regions annealed to DNA blockers; guide miR-122 5' phosphate

Chain of AGO2 A367P (Q9UKV8 whole entry A367P/S387D/S824A/S828D/S831D/S834A): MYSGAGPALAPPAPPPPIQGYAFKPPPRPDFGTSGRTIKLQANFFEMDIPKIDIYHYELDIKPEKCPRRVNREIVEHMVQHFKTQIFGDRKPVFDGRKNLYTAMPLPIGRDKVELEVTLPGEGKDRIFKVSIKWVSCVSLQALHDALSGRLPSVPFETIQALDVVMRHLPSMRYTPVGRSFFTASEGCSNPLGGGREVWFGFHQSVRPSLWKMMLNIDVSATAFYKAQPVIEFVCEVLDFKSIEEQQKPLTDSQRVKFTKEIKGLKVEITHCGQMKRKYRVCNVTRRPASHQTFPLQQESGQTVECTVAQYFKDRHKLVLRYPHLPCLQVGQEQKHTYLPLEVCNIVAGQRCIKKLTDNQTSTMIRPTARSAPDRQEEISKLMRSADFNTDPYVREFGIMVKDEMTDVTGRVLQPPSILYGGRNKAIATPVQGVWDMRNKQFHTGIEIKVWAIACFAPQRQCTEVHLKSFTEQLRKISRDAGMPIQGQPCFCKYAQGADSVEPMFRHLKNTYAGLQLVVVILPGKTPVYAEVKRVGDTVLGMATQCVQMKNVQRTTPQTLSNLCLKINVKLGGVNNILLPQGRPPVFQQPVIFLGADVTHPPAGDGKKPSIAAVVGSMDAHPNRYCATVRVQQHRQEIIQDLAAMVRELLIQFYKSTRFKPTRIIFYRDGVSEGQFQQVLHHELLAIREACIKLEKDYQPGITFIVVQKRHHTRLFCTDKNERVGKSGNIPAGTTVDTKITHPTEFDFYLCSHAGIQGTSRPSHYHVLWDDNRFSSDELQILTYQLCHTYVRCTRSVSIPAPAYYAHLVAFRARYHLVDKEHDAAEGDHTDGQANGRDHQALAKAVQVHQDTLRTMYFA
Chain of AGO2 L192P (Q9UKV8 whole entry L192P/S387D/S824A/S828D/S831D/S834A): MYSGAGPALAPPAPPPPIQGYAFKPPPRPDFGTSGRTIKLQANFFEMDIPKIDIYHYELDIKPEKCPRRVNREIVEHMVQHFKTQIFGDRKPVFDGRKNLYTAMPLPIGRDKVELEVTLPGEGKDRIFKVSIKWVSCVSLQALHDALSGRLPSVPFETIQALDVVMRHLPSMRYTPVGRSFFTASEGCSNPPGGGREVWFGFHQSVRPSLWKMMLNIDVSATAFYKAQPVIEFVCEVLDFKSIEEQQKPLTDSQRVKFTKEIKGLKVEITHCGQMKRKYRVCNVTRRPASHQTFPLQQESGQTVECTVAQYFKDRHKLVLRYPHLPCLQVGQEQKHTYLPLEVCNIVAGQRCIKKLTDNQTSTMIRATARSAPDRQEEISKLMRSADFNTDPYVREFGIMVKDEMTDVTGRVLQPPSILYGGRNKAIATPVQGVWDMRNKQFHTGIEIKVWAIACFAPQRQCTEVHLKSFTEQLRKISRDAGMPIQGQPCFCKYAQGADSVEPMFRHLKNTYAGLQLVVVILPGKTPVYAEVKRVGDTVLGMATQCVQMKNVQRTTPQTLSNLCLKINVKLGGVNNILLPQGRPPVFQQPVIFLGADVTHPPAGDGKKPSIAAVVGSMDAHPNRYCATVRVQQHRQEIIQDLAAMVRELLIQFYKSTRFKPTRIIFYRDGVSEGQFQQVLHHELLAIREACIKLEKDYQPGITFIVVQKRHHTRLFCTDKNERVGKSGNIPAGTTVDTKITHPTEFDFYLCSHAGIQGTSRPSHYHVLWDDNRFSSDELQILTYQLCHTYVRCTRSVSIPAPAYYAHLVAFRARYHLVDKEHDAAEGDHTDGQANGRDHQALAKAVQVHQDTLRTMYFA

The target of one assay is AGO2 L192P (Homo sapiens, UniProt Q9UKV8 1-859, L192P;S387D;S824A;S828D;S831D;S834A). The assay is described as follows: RNA Bind-n-Seq (nitrocellulose filter binding and sequencing); miR-122 guide loaded in AGO2; 60 min incubation; 30 mM Tris pH 8.0, 100 mM potassium acetate, 2 mM magnesium acetate, 0.5 mM TCEP, 0.005% NP-40, 0.01 mg/ml yeast tRNA; 3 nM AGO2-miR-122, 100 nM RNA library; 60; high values mean tight binding. The settings on record: protein: recombinant; tags: His6 (N-terminal, pFastBac HTA). A digest of the protocol:
(§1)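 Fold enrichment is each target's read fraction divided by its read fraction in the input library. Sf9 insect cells expressed His-tagged AGO2 from baculovirus; the protein was loaded with a synthetic guide RNA and purified by Ni-NTA and a biotinylated capture oligo. The bound RNA was extracted, reverse-transcribed, barcode-amplified and sequenced on Illumina.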
With B1, the binding signal was 0.457 fold enrichment over input.

B2: the binding signal is 0.389 fold enrichment over input.

Regarding B3, the binding signal was 0.36 fold enrichment over input.

B4: the binding signal was 0.342 fold enrichment over input.

As to B5, the binding signal is 0.376 fold enrichment over input.

With B6, the binding signal was 0.359 fold enrichment over input.

As to B7, the binding signal was 0.425 fold enrichment over input.

Regarding B8, the binding signal is 0.352 fold enrichment over input.

B9: the binding signal was 0.384 fold enrichment over input.

Consider B10, for which the binding signal is 0.376 fold enrichment over input.

Turning to B11, the binding signal is 0.325 fold enrichment over input.

The next assay addresses AGO2 A367P (Homo sapiens, UniProt Q9UKV8 1-859, A367P;S387D;S824A;S828D;S831D;S834A). The description is as above. Conditions: protein: recombinant; tags: His6 (N-terminal, pFastBac HTA). An outline of the steps:
as §1
Regarding B1, the binding signal is 0.174 fold enrichment over input.

For the molecule B2, the binding signal is 0.137 fold enrichment over input.

Regarding B3, the binding signal was 0.133 fold enrichment over input.

On to B4, for which the binding signal is 0.136 fold enrichment over input.

Take B5: the binding signal was 0.143 fold enrichment over input.

Regarding B6, the binding signal was 0.137 fold enrichment over input.

As to B7, the binding signal is 0.181 fold enrichment over input.

With B8, the binding signal is 0.121 fold enrichment over input.

For B9, the binding signal was 0.131 fold enrichment over input.

Regarding B10, the binding signal was 0.14 fold enrichment over input.

With B11, the binding signal was 0.126 fold enrichment over input.

For another assay, the target named is AGO2 T357M (Homo sapiens, UniProt Q9UKV8 1-859, T357M;S387D;S824A;S828D;S831D;S834A). Described as above. Conditions: protein: recombinant; tags: His6 (N-terminal, pFastBac HTA). An outline of the steps: as §1
Chain of AGO2 T357M (Q9UKV8 whole entry T357M/S387D/S824A/S828D/S831D/S834A): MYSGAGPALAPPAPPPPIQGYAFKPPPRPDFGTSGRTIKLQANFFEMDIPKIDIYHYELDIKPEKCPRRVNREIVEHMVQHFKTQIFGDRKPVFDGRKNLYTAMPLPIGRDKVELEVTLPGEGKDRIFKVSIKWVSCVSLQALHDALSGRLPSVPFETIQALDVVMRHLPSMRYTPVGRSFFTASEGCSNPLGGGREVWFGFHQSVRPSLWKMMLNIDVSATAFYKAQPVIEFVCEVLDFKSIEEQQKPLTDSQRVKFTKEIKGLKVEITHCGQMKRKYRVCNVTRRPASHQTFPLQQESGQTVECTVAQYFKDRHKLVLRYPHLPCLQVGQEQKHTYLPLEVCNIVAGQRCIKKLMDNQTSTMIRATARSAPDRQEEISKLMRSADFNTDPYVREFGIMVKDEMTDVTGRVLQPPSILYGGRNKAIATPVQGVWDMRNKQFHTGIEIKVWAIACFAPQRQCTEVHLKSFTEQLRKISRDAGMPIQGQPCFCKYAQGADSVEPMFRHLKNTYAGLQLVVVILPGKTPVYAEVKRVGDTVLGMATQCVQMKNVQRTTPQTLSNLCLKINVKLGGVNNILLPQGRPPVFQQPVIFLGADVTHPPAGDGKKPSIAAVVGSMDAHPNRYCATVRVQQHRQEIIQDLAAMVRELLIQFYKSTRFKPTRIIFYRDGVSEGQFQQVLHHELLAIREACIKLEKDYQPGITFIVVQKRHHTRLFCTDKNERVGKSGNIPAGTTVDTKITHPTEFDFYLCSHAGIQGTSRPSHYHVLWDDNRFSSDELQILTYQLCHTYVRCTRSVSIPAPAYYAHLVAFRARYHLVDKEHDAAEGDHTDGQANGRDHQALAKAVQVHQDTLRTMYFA
On to B1, for which the binding signal was 0.596 fold enrichment over input.

For the molecule B2, the binding signal was 0.54 fold enrichment over input.

As to B3, the binding signal was 0.483 fold enrichment over input.

In the case of B4, the binding signal was 0.495 fold enrichment over input.

In the case of B5, the binding signal is 0.478 fold enrichment over input.

As for B6, the binding signal is 0.44 fold enrichment over input.

Take B7: the binding signal is 0.539 fold enrichment over input.

Regarding B8, the binding signal was 0.475 fold enrichment over input.

For B9, the binding signal was 0.514 fold enrichment over input.

For the molecule B10, the binding signal is 0.486 fold enrichment over input.

On to B11, for which the binding signal is 0.452 fold enrichment over input.
